Results as given in PubChem BioAssay (NCI).
The panel holds about 79,000 compounds, 15% with a hit somewhere; the sample as a whole holds those more often. A number with no mark means an inactive call. Activity calls are given as the source filed them. Rule as the data show it: active = growth inhibition above about 70%; inactive = the rest.

Legend:
[1] = NCI Yeast Anticancer Drug Screen. Data for the rad50 strain (AID 155);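 also: 0% = growth of vehicle-only cultures of the same strain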; details: S. cerevisiae rad50 strain growth inhibition, hits give high values
How it was run: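 Inhibition values express reduced yeast growth in compound-treated cultures relative to vehicle-treated controls.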

[2] = NCI Yeast Anticancer Drug Screen. Data for the mec2-1 strain (AID 157); details: S. cerevisiae mec2-1 strain, hits give high values
How it was run: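 Readout is yeast growth inhibition, normalised to vehicle-treated controls, in the mec2-1 strain exposed to compound.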

[3] = NCI Yeast Anticancer Drug Screen. Data for the sgs1 mgt1 strain (AID 161);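 also: 0% = growth of cultures given vehicle only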; details: S. cerevisiae sgs1 mgt1 strain, hits give high values
How it was run: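 Percent growth inhibition was derived by comparing compound-exposed mutant yeast with vehicle-exposed cultures. The strain carries alterations in DNA damage repair.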

[4] = NCI Yeast Anticancer Drug Screen. Data for the cln2 rad14 strain (AID 165);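 also: 0% = growth equal to vehicle treated cultures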; details: S. cerevisiae cln2 rad14 strain, hits give high values
How it was run: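 Relative to vehicle controls, growth inhibition of compound-treated cln2 rad14 yeast was recorded.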

[5] = NCI Yeast Anticancer Drug Screen. Data for the bub3 strain (AID 167); details: S. cerevisiae bub3 mutant strain, hits give high values
How it was run: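 Steps: expose the mutant yeast strain to compound; grow alongside vehicle-treated cultures; measure growth; express inhibition against the vehicle cultures.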

[6] = NCI Yeast Anticancer Drug Screen. Data for the mlh1 rad18 strain (AID 175); details: S. cerevisiae mlh1 rad18 strain growth inhibition, hits give high values
How it was run: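 Test agents were incubated with a yeast strain of defined genotype (DNA damage repair defect). Inhibition of growth was derived by comparison with vehicle-exposed cultures.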

[7] = at 5.0 µM (retest, dose inferred, filed as 0.5)
[8] = at 50.0 µM (retest, dose inferred, filed as 5.0)

SMILES	growth inhibition [1, 7]	growth inhibition [1, 8]	growth inhibition ([1]; at 50.0 µM)	growth inhibition [2, 7]	growth inhibition [2, 8]	growth inhibition ([2]; at 50.0 µM)	growth inhibition [3, 7]	growth inhibition [3, 8]	growth inhibition ([3]; at 50.0 µM)	growth inhibition [4, 7] [%]	growth inhibition [4, 8]	growth inhibition ([4]; at 50.0 µM)	growth inhibition [5, 7]	growth inhibition [5, 8]	growth inhibition ([5]; at 50.0 µM)	growth inhibition [6, 7]	growth inhibition [6, 8]	growth inhibition ([6]; at 50.0 µM)
O=c1nc(-c2ccccc2)cc(-c2ccccc2O)[nH]1	-11%	93% (active)	44.1%	-1%	25%	16.3%	-1%	40%	30.4%	19	61%	33.8%	0%	87% (active)	16.9%	1%	68%	33.5%
CN(C)CCCN=c1c2ccccc2n(O)c2ccccc12	-8%	-6%	-27.9%	-16%	-19%	-6.95%	-16%	-3%	-32.5%	22	20%	24.7%	-4%	-20%	-9.35%	-20%	-16%	8.3%
CC(=O)NC1=C(Cl)C(=O)c2ccccc2C1=O	91% (active)	99% (active)	99.5% (active)	93% (active)	99% (active)	99.5% (active)	70% (active)	100% (active)	99.7% (active)	21	99% (active)	98.8% (active)	96% (active)	99% (active)	99.4% (active)	96% (active)	99% (active)	99.5% (active)
C[C@]12CC[C@H](O)CC1=CC[C@@H]1C2CC[C@]2(C)NC(=O)CCC12 (stereo not given in full)	-4%	0%	46.9%	1%	4%	40.8%	-2%	16%	82.8% (active)	1	0%	53%	3%	4%	39.3%	-3%	1%	76% (active)
CCN(CC)c1cccc(OC(=O)Nc2cccc(C(F)(F)F)c2)c1	50%	73% (active)	84% (active)	37%	73% (active)	81.2% (active)	42%	80% (active)	83.8% (active)	28	64%	82.9% (active)	42%	79% (active)	87.6% (active)	44%	88% (active)	83.4% (active)
